Laboratory results reported in PubChem BioAssay (Tox21).
Values joined by “and” are separate entries in the source; they are usually repeats but may differ in a detail not shown here. Equal entries are not always repeated. Records with an inconclusive call do not appear. A call without a number means that no potency is given here. More than one record can exist for a structure, and the calls need not agree. Active and inactive are the calls of the source. Calls come from the whole dose curve; as a rule, active = well fitted inhibition curve with a large enough effect in the signal ratio in the repeat runs; inconclusive = weak or mixed curves, or effect the other way; inactive = flat fitted curve, though single readings scatter; the % refers to the signal ratio.

Assay: qHTS assay for small molecule disruptors of the mitochondrial membrane potential (AID 720635)
Conditions: HepG2 mitochondrial membrane potential, Mito-MPS dye ratio; series mostly up to 83.2 µM
Text: U.S. Tox21 Program National Center for Advancing Translational Sciences [NCATS] NIH Chemical Genomics Center [NCGC] U.S. Environmental Protection Agency [EPA] National Institutes of Environmental Health Sciences [NIEHS] National Toxicology Program [NTP] U.S. Food and Drug Administration [FDA] Tox21 Assay Overview: Mitochondrial membrane potential (MMP), one of the parameters for mitochondrial function, is generated by mitochondrial electron transport chain that creates an electrochemical gradient by a series of redox reactions. This gradient drives the synthesis of ATP, a crucial molecule for various cellular processes. Measuring MMP in living cells is commonly used to assess the effect of chemicals on mitochondrial function. […] The dye accumulates in the mitochondria of healthy cells as aggregates, with red fluorescence. The mitochondrial potential collapses and the dye can no longer accumulate in the mitochondria and remains in the cytoplasm in monomers, with green fluorescence.
Tox21 Assay Protocol Summary: 2,000 HepG2 cells in 5 uL/well were dispensed into black, clear-bottom 1536-well plates using a Multidrop Combi (Thermo Scientific) dispenser. The assay plates were incubated overnight at 37C to allow cells to attach to the wells, followed by the transfer of 23 nL compound or DMSO vehicle by a pin tool (Kalypsys). The plates were incubated for 1 hr at 37C and 5% CO2, followed by the addition of 5 uL of 2X Mito-MPS dye (BD Biosciences) into each well using Flying Reagent Dispenser (Aurora Discovery) and then following 30 min incubation at 37C. Fluorescence intensity (490nm excitation and 535nm emission for monomers; and 540nm excitation and 590nm emissions for aggregates) was measured using an Envision plate reader.
Potency is the fitted concentration of half-maximal effect.

| Compound | Potency |
| --- | --- |
| CCCCCCOC(C)=O | inactive |
| CCCCOCCOCCOC(=O)CCCCC(=O)OCCOCCOCCCC | inactive |
| CC(C)(C)C1CCC(O)CC1 (stereo not given) | inactive |
| C=C1CC[C@H](O)CC1=C/C=C1\CCC[C@]2(C)[C@@H]([C@H](C)/C=C/[C@H](C)C(C)C)CC[C@@H]12 | inactive and 60.6 µM (active) |
| CC(C)Cc1ccccc1 | inactive |
| CCOC(=O)[C@H](CCc1ccccc1)N[C@@H](C)C(=O)N1Cc2ccccc2C[C@H]1C(=O)O | inactive |
| ClC1=C(Cl)C(Cl)(Cl)C(Cl)=C1Cl | 61.1 µM (active) |
| Cc1ccc(C(=O)O)o1 | inactive |
| CN(CCOc1ccc(CC2SC(=O)NC2=O)cc1)c1ccccn1 (stereo not given) | 48.3 µM (active) |
| c1ccc2ccccc2c1 | inactive |
| Oc1c(Cl)cc(Cl)c(Cl)c1Cl | 11.9 µM (active) and 19.3 µM (active) |
| CNC[C@H](O)[C@@H](O)[C@H](O)[C@H](O)CO | inactive |
| CCCCCCC(C)(C)S | inactive |
| OCC1CCCO1 (stereo not given) | inactive |
| COC(=O)c1ccc(C(=O)OC)cc1 | inactive |
| CCCCCC/C=C/CCCCCCCC(=O)O | inactive |
| c1ccc2[nH]cnc2c1 | inactive |
| CS(=O)(=O)c1ccc([C@@H](O)[C@@H](CO)NC(=O)C(Cl)Cl)cc1 | inactive |
| NCCNCCNCCNCCN | inactive |
| CCCCCCCCC | inactive |

| Compound | Potency |
| --- | --- |
| C=C1C2CCC(C2)C1(C)C (stereo not given) | inactive |
| CCCCOCCO | inactive |
| O=C1N=C(O)CN1/N=C/c1ccc(-c2ccc([N+](=O)[O-])cc2)o1 | 3.35 µM (active) and 2.43 µM (active) |
| O=C(c1cc(O)c(O)c(O)c1)c1ccc(O)c(O)c1O | 30.5 µM (active) and 19.3 µM (active) |
| CCCCC(CC)C(=O)OCCOCCOCCOC(=O)C(CC)CCCC (stereo not given) | inactive and 15.4 µM (active) |
| CCc1ccccc1O | inactive |
| CCC(C)C=O (stereo not given) | inactive |
| C=CC(=O)OCCCCCCCC(C)C | inactive |
| CC(C)n1c(/C=C/[C@@H](O)C[C@@H](O)CC(=O)O)c(-c2ccc(F)cc2)c2ccccc21 | 26.6 µM (active) |
| COCC(=O)O | inactive |
| CCCCNC(N)=O | inactive |
| O=c1c(-c2ccc(O)cc2)coc2cc(O)ccc12 | 19.1 µM (active) |
| CC1Cc2ccccc2N1NC(=O)c1ccc(Cl)c(S(N)(=O)=O)c1 (stereo not given) | inactive |
| CCOC(=O)C1OC1c1ccccc1 (stereo not given) | inactive |
| O=C1CCCCC1 | inactive |
| O=Nc1ccc(O)cc1 | 670 nM (active) and 13.7 µM (active) |
| CC#C[C@]1(O)CC[C@H]2[C@@H]3CCC4=CC(=O)CCC4=C3[C@@H](c3ccc(N(C)C)cc3)C[C@@]21C | 10.6 µM (active) |
| CC[Si](OC(C)=O)(OC(C)=O)OC(C)=O | inactive |
| O=S(=O)(O)CCS | inactive |
| Cc1cc(O)cc(C)c1Cl | 21.1 µM (active) and 21.7 µM (active) |
